Test [1] has as its target T1, Ephrin type-A receptor 3 (Homo sapiens) (UniProt P29320).
T1 sequence (whole entry): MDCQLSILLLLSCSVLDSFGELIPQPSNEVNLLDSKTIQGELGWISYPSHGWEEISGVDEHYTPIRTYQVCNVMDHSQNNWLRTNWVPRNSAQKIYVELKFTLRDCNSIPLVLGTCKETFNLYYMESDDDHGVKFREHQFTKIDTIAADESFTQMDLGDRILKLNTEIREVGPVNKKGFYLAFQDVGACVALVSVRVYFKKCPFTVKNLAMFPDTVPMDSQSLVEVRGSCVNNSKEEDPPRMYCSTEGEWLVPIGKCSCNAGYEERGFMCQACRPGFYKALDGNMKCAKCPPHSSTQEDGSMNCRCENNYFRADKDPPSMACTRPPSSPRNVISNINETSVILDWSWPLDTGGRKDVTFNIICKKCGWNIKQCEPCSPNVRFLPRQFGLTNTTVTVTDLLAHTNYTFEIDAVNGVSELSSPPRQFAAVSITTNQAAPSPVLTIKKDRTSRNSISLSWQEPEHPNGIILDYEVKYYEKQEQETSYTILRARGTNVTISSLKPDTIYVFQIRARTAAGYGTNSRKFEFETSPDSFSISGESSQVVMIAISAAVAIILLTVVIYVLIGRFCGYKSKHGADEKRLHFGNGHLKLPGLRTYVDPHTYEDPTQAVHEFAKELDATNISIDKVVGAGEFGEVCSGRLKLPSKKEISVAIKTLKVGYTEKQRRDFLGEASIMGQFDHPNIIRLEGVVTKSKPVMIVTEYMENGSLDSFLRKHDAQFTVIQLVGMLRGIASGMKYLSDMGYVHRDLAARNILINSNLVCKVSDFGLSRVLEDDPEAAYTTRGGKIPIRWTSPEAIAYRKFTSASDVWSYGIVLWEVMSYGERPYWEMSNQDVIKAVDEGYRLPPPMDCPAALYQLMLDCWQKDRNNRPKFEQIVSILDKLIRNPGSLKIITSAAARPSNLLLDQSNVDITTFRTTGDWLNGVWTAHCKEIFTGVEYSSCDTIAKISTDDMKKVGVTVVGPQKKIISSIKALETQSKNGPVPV
The note with it: at 10 µM.

The target of test [2] is Ephrin type-A receptor 4 (Homo sapiens) (UniProt P54764). The note with it: at 1 µM.
Test [3] shares this target. The following applies: at 10 µM.
Test [4] concerns the target Ephrin type-A receptor 5 (Homo sapiens) (UniProt P54756). The note with it: at 1 µM.
Test [5] shares this target. The following applies: at 10 µM.
Test [6] addresses Ephrin type-A receptor 7 (Homo sapiens) (UniProt Q15375). The following applies: at 1 µM.
Test [7] has the same target. The note with it: at 10 µM.
The target of test [8] is T2, Ephrin type-A receptor 8 (Homo sapiens) (UniProt P29322).
T2 sequence (whole entry): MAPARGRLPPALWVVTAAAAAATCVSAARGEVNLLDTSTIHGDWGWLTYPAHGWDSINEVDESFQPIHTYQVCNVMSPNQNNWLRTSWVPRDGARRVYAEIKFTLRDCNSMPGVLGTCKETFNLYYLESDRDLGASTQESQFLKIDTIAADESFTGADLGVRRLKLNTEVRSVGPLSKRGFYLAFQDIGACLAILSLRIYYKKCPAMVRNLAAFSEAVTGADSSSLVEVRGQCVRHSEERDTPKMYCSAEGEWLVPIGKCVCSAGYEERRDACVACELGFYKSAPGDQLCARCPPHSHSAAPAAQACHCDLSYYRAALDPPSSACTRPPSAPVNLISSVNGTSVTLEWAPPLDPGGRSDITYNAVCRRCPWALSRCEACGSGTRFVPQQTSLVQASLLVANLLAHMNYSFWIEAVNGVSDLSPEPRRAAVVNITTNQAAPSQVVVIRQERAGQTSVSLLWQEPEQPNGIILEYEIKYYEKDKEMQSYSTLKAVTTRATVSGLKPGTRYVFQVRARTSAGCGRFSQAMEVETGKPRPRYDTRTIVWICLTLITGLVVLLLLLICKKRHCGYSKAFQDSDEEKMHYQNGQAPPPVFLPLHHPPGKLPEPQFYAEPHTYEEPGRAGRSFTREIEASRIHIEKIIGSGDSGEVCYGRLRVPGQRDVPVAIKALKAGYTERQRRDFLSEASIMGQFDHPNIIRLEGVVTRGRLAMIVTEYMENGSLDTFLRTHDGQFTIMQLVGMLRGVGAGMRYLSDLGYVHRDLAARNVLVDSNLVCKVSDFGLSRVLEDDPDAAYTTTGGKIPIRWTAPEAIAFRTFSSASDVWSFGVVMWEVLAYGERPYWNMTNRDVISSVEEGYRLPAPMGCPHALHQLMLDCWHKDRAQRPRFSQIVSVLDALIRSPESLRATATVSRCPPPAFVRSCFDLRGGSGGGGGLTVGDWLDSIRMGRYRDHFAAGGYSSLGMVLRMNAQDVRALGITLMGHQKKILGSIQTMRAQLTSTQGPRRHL
The following applies: at 1 µM.

Test [9] concerns the target T2, Ephrin type-A receptor 8 (Homo sapiens). The note with it: at 10 µM.
Test [10] concerns the target T3, Ephrin type-B receptor 1 (Homo sapiens) (UniProt P54762).
T3 sequence (whole entry): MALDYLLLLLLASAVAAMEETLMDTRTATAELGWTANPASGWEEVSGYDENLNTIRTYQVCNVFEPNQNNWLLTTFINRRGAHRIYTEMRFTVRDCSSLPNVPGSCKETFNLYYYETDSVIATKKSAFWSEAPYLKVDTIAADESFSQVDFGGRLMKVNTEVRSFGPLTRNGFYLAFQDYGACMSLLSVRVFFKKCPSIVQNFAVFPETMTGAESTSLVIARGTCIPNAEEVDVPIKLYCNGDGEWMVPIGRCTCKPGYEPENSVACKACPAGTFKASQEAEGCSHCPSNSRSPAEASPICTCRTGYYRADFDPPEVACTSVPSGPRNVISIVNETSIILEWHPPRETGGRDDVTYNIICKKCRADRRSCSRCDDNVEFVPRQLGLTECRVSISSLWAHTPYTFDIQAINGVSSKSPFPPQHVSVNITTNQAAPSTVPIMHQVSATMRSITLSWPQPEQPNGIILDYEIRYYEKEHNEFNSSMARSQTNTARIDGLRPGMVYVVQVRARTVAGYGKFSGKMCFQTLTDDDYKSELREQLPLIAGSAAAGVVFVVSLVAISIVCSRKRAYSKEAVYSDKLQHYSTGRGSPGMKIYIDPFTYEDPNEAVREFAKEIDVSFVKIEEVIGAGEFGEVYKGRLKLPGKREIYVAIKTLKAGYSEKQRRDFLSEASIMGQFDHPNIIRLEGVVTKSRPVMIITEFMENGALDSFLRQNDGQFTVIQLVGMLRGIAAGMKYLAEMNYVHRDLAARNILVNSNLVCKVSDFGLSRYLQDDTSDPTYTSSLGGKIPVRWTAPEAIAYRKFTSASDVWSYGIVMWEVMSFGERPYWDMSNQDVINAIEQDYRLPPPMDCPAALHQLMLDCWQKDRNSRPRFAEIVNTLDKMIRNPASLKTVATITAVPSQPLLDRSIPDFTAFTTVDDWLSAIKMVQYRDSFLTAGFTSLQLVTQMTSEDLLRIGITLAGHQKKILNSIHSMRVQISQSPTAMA
The following applies: at 1 µM.

The record followed here is ChEMBL document CHEMBL2218924, “A broad activity screen in support of a chemogenomic map for kinase signalling research and drug discovery” (Biochem J, 2013).

What is called residual activity is the share of the control activity or signal that is left under treatment. Read a low residual activity as a large loss of activity.

Each structure is given as a SMILES string.

Ephrin type-A receptor 5 (Homo sapiens), sequence (P54756 whole entry): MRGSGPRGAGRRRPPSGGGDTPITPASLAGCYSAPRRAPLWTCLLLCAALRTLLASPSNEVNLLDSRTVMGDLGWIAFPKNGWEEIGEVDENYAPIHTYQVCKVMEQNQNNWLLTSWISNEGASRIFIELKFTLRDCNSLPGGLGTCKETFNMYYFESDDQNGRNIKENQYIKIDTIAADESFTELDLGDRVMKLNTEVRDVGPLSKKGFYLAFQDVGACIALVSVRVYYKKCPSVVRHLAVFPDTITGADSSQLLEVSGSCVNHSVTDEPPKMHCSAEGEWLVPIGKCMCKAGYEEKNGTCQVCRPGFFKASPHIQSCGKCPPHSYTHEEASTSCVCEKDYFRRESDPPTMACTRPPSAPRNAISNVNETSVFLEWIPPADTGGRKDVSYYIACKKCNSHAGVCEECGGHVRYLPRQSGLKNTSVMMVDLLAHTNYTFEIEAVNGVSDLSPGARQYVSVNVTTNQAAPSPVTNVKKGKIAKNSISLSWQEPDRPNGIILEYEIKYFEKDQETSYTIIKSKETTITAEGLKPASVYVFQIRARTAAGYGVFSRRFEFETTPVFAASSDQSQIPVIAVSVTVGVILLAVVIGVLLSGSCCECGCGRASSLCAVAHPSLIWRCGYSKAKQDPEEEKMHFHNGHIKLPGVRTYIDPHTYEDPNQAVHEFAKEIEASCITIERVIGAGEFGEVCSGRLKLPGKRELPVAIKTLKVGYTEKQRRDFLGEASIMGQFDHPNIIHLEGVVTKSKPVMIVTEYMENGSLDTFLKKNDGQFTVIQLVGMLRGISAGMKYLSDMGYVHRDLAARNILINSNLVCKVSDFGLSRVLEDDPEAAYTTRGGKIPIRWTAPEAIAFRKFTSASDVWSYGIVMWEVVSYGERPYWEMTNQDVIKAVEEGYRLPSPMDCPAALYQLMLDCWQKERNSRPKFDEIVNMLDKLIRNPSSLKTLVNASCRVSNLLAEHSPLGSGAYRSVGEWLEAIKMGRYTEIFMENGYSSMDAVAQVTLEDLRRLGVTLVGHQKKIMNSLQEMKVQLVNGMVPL
Ephrin type-A receptor 4 (Homo sapiens), sequence (P54764 whole entry): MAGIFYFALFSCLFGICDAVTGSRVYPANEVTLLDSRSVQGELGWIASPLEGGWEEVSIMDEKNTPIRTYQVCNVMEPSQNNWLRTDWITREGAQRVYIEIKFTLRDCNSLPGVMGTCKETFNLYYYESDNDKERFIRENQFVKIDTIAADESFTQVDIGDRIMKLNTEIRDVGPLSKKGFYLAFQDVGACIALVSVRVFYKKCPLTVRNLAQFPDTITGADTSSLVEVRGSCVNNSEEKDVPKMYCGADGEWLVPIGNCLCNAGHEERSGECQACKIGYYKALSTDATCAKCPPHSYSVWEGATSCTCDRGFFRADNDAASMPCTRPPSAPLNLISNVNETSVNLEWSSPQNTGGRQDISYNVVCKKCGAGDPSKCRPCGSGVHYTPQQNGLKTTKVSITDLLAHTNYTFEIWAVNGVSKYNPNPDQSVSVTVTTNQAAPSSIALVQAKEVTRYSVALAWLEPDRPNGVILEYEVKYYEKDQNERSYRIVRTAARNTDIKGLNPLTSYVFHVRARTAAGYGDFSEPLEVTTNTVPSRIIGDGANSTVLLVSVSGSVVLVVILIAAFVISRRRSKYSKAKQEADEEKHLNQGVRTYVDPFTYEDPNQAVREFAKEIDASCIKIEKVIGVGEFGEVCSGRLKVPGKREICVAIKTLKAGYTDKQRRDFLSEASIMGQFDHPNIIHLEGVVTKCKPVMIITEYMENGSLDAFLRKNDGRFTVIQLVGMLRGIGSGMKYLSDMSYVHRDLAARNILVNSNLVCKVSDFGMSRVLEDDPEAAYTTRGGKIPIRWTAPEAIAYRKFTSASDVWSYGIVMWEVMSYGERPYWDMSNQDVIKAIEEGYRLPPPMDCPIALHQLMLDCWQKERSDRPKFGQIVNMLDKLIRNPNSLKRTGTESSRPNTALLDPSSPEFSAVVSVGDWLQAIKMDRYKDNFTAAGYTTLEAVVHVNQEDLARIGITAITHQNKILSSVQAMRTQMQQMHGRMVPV
Ephrin type-A receptor 7 (Homo sapiens), sequence (Q15375 28-998 limits assumed): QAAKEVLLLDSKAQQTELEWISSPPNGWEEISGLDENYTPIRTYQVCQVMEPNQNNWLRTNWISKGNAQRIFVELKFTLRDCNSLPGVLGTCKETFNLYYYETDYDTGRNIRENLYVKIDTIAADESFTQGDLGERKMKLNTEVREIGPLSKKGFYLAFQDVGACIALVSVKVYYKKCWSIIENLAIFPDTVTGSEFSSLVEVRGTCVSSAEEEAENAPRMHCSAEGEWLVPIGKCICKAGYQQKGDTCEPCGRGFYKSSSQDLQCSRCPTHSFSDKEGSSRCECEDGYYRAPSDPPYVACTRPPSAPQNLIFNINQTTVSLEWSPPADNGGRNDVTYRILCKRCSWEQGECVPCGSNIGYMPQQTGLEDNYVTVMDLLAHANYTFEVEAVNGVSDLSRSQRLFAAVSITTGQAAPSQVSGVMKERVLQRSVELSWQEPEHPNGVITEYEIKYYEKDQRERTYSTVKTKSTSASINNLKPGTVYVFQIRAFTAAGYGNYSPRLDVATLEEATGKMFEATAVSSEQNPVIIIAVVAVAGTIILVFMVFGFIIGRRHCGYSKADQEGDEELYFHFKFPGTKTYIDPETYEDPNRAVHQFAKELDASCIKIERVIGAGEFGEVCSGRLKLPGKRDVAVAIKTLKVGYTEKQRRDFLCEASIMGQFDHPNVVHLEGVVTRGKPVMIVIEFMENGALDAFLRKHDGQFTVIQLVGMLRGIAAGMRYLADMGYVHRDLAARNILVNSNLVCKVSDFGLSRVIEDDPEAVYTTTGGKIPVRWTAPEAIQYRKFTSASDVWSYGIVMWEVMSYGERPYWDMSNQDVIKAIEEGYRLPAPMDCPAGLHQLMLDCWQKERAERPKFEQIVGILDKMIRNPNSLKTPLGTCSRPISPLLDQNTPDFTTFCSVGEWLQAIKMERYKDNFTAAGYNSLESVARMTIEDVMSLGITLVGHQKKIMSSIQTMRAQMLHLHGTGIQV

As to `Cn1cc(/C=C2\C(=O)Nc3ccc(S(N)(=O)=O)cc32)c2ccccc21`, the residual activity in test [1] stood at 13%; in test [2] it was 96%; in test [3], 89%; in test [4] it was 54%; in test [5], 53%; in test [6] it was 32%. Further, the residual activity in test [7] turned out to be 9%; in test [8], 88%; in test [9], 54%; in test [10], 66%.
